We go through 6 compounds from ChEMBL document CHEMBL1961873, “Compounds: GSK PKIS; Assays: Nanosyn kinase panel” (2012).

Structures are written as SMILES.

In test [1] the target is High affinity nerve growth factor receptor (Homo sapiens) (UniProt P04629). Particulars: at 1 µM.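 Further: each value is the mean percent inhibition of TRKA.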
The target of test [2] is BDNF/NT-3 growth factors receptor (Homo sapiens) (UniProt Q16620). Particulars: at 0.1 µM.
The target is the same in test [3]. Particulars: at 1 µM.
Test [4] deals with NT-3 growth factor receptor (Homo sapiens) (UniProt Q16288). Particulars: at 0.1 µM.
NT-3 growth factor receptor (Homo sapiens), sequence (Q16288 32-839 limits assumed): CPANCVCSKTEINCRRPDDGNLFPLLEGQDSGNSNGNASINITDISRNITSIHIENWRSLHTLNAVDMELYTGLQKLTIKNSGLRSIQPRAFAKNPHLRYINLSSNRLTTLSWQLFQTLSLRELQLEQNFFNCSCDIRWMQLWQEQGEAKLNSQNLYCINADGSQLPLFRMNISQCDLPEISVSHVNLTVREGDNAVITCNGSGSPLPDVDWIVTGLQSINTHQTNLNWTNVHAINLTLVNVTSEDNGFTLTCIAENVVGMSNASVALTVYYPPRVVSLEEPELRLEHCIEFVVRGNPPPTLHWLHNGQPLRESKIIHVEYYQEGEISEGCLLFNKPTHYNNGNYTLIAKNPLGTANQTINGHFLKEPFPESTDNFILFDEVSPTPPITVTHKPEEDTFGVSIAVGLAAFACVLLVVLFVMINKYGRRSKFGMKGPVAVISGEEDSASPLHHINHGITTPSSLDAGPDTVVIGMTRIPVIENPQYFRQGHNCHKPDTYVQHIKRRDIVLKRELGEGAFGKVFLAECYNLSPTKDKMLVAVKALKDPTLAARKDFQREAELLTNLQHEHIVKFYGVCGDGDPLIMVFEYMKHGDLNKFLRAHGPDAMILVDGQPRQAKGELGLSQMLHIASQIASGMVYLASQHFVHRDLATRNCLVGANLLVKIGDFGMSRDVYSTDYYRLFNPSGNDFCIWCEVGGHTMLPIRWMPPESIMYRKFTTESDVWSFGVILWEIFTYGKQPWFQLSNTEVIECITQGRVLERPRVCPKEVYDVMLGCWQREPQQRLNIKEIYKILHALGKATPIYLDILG
Test [5] shares this target. Particulars: at 1 µM.
The target in test [6] is T1, Tyrosine-protein kinase TXK (Homo sapiens) (UniProt P42681).
T1 sequence (whole entry): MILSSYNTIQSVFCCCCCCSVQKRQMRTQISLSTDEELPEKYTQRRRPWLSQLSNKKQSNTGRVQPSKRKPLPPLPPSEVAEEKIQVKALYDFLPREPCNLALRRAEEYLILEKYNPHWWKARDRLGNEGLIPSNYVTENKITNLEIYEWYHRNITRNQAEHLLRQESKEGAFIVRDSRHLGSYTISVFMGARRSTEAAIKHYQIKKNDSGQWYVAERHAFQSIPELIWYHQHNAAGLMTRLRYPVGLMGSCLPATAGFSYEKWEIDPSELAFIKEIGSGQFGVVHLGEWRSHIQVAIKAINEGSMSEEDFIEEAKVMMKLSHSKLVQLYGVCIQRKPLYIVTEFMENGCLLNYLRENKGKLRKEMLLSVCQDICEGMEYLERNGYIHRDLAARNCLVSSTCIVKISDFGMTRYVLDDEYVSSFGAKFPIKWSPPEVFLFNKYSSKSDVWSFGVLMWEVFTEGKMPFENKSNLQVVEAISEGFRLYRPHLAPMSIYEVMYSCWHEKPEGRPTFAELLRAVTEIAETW
Particulars: at 0.1 µM.

The target in test [7] is T1, Tyrosine-protein kinase TXK (Homo sapiens). Particulars: at 1 µM.
The target of test [8] is Non-receptor tyrosine-protein kinase TYK2 (Homo sapiens) (UniProt P29597). Particulars: at 0.1 µM.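 Further: each value is a mean of the inhibition readings.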
Non-receptor tyrosine-protein kinase TYK2 (Homo sapiens), sequence (P29597 whole entry): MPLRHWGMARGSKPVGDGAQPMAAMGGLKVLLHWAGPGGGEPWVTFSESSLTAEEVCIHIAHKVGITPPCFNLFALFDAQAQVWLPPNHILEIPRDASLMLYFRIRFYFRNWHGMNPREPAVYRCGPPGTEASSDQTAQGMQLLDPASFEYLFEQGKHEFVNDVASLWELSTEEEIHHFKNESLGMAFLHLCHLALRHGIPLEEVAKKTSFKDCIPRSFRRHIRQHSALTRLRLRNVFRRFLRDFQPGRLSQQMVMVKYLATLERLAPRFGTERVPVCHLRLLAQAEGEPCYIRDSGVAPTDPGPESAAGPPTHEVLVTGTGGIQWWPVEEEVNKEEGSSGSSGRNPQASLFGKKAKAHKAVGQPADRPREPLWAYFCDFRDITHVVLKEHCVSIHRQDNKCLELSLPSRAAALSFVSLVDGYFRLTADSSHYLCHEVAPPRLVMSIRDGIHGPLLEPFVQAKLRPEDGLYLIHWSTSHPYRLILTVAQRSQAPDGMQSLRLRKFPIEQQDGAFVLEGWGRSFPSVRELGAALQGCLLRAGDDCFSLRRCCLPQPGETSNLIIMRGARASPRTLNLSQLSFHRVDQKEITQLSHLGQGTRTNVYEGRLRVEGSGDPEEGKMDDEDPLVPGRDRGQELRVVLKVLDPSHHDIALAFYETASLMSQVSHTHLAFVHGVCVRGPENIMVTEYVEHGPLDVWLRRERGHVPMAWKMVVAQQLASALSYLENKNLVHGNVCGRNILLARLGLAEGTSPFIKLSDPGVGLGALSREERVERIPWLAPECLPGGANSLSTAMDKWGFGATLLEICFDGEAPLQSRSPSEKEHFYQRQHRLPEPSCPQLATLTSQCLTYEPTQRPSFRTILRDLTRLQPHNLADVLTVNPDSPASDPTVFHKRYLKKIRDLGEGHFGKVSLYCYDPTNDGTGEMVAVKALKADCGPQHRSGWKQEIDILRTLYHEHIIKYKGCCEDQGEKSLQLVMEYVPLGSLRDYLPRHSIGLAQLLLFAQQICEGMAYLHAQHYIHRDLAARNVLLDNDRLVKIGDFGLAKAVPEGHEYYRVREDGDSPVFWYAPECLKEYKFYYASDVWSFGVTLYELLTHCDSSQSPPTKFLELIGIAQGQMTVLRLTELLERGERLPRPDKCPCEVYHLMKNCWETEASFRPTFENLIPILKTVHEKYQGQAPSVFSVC
For test [9], the target named is T2, Dual specificity protein kinase TTK (Homo sapiens) (UniProt P33981).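 Further: reported figures are mean TTK inhibition at 1 µM.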
T2 sequence (whole entry): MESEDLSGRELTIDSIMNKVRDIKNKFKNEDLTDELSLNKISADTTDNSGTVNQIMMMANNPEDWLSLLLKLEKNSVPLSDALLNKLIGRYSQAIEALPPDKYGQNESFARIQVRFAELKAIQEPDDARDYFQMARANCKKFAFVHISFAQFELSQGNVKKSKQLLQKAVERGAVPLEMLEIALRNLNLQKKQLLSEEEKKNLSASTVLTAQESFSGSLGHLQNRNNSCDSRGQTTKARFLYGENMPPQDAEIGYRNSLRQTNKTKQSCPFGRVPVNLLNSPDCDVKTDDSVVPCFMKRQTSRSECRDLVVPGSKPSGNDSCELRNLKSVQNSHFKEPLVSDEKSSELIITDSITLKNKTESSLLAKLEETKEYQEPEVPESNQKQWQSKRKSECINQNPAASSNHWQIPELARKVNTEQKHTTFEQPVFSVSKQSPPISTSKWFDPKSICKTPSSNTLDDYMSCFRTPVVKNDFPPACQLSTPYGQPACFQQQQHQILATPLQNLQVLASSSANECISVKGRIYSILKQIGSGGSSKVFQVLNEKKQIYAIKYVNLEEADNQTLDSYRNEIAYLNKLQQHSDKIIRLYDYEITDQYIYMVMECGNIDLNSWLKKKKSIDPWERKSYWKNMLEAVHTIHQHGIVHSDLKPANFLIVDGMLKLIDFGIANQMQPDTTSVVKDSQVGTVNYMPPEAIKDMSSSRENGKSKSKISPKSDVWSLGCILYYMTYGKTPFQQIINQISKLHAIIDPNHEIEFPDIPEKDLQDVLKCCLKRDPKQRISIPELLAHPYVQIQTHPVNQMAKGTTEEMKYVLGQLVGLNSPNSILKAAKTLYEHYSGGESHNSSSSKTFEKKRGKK
Particulars: at 1 µM.

In test [10] the target is T3, Aurora kinase A (Homo sapiens) (UniProt O14965).
T3 sequence (whole entry): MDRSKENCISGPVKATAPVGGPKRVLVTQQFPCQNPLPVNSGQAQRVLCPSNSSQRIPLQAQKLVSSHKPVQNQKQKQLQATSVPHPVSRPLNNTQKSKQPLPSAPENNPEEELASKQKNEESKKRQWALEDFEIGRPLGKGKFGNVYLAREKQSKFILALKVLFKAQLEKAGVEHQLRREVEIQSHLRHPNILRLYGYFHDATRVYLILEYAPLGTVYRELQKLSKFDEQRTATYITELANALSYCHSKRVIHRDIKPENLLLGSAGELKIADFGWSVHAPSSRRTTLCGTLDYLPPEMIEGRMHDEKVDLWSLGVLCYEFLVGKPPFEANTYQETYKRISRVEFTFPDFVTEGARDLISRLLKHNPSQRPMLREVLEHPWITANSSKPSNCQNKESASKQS
Particulars: at 0.1 µM.

Test [11] has as its target T3, Aurora kinase A (Homo sapiens). Particulars: at 1 µM.
Test [12] addresses Aurora kinase B (Homo sapiens) (UniProt Q96GD4). Particulars: at 0.1 µM.
The target is the same in test [13]. Particulars: at 1 µM.
Test [14] addresses T4, Aurora kinase C (Homo sapiens) (UniProt Q9UQB9).
T4 sequence (whole entry): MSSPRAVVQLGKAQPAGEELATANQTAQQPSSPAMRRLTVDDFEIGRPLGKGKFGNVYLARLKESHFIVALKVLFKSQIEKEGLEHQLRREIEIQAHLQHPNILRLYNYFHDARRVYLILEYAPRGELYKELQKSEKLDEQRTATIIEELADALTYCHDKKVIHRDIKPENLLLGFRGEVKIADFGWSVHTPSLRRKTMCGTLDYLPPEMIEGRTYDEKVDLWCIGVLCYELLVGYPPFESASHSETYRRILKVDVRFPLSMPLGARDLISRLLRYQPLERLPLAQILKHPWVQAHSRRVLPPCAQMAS
Particulars: at 0.1 µM.

The target in test [15] is T4, Aurora kinase C (Homo sapiens). Particulars: at 1 µM.
Test [16] concerns the target Serine/threonine-protein kinase 10 (Homo sapiens) (UniProt O94804). Particulars: at 0.1 µM.
The target is the same in test [17]. Particulars: at 1 µM.
For test [18], the target named is T5, Mitogen-activated protein kinase kinase kinase kinase 2 (Homo sapiens) (UniProt Q12851).
T5 sequence (whole entry): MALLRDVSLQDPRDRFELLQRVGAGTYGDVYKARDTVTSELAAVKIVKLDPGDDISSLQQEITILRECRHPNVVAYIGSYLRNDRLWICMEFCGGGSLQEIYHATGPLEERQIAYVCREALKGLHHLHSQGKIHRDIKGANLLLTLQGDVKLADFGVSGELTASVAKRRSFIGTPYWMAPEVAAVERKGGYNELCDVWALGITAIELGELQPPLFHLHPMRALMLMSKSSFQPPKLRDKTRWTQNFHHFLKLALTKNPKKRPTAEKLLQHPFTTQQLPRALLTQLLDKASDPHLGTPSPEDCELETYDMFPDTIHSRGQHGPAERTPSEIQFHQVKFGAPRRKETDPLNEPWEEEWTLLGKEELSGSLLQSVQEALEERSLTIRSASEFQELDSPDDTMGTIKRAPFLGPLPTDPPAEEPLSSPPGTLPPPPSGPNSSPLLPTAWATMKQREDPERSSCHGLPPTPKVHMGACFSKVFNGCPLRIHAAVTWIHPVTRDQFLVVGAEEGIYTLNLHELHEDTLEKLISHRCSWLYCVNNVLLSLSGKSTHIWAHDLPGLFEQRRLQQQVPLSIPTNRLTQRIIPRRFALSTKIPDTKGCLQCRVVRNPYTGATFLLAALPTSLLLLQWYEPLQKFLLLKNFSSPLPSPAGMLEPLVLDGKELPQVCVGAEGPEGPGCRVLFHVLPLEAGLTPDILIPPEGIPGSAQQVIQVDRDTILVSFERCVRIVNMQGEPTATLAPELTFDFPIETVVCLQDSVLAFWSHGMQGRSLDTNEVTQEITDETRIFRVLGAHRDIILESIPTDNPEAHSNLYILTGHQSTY
Particulars: at 0.1 µM.

In test [19] the target is T5, Mitogen-activated protein kinase kinase kinase kinase 2 (Homo sapiens). Particulars: at 1 µM.
Test [20] addresses Mitogen-activated protein kinase kinase kinase kinase 4 (Homo sapiens) (UniProt O95819). Particulars: at 0.1 µM.

The inhibition is the drop in the measured response relative to a control, in per cent.

BDNF/NT-3 growth factors receptor (Homo sapiens), sequence (Q16620 32-822 limits assumed): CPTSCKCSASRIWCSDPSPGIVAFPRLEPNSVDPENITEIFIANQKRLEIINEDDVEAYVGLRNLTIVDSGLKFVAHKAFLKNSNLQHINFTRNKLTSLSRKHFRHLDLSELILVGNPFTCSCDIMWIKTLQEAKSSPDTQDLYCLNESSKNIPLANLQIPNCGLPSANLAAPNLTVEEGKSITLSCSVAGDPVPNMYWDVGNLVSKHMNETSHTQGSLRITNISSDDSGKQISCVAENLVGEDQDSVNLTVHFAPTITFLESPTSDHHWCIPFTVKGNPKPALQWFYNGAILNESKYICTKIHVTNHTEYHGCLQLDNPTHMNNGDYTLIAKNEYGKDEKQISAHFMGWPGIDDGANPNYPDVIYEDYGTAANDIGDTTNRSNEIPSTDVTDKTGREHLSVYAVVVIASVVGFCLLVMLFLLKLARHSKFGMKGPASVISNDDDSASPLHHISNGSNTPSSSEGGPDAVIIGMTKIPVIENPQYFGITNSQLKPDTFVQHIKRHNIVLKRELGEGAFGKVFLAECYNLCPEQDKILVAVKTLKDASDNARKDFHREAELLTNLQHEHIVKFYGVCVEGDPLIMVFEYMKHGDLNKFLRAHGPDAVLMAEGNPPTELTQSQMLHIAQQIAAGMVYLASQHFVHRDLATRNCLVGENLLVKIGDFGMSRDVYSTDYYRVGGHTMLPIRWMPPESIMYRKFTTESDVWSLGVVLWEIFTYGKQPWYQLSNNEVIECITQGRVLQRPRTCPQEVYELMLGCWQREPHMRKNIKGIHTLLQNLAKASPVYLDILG
Aurora kinase B (Homo sapiens), sequence (Q96GD4 whole entry): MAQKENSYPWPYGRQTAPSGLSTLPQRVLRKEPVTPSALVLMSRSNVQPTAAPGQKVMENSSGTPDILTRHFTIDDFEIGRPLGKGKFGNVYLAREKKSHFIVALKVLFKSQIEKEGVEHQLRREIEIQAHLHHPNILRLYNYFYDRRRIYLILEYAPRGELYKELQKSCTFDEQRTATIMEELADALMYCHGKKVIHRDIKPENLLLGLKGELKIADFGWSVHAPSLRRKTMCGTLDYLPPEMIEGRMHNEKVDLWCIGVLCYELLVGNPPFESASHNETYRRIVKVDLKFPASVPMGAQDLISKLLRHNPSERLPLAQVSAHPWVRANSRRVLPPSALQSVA
Serine/threonine-protein kinase 10 (Homo sapiens), sequence (O94804 whole entry, looked up): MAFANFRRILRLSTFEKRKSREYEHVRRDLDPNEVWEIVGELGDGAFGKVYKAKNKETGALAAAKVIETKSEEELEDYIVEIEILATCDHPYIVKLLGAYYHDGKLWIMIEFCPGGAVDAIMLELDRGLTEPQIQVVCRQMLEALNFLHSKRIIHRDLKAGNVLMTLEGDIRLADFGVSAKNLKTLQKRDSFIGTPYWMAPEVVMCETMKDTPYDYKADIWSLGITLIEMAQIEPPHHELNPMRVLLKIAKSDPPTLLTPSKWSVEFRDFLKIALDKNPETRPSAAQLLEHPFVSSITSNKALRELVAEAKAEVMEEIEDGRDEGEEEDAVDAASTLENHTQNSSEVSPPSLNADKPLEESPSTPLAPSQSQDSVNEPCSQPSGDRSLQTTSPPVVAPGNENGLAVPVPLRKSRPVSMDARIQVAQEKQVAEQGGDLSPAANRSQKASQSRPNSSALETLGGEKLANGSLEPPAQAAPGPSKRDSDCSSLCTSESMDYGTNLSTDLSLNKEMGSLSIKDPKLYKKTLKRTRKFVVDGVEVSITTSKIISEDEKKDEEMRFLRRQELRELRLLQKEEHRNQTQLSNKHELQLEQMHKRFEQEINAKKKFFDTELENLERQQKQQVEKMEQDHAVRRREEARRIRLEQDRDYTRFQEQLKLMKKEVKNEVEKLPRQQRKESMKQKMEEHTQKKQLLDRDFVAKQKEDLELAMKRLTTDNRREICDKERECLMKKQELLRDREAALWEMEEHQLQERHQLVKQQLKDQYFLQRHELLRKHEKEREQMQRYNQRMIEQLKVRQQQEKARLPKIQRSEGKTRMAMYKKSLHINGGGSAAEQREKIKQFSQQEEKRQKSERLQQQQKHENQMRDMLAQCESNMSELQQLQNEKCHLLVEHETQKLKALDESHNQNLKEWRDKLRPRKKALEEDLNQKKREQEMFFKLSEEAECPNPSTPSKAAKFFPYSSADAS
High affinity nerve growth factor receptor (Homo sapiens), sequence (P04629 33-796 limits assumed): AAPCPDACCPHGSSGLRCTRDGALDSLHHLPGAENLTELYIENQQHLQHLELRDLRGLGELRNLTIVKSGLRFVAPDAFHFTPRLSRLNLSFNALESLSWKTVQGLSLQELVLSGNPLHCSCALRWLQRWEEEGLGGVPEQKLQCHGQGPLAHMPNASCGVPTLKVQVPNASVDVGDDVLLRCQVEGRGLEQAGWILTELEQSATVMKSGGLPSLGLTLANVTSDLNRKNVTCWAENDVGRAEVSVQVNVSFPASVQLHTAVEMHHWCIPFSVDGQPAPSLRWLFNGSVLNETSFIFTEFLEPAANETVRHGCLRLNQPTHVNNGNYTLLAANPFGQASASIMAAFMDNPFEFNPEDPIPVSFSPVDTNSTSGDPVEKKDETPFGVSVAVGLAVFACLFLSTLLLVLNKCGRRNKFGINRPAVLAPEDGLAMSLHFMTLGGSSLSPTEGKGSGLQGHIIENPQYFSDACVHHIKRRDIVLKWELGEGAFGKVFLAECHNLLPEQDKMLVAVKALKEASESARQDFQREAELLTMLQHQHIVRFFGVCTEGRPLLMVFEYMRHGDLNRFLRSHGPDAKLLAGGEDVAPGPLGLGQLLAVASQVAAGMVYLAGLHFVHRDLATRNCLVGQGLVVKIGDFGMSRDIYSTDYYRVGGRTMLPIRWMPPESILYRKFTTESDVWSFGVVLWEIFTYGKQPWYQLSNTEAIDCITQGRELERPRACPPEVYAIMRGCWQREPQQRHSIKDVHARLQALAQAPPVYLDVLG

`COc1ccc(-c2oc3ncnc(N)c3c2-c2ccc(NC(=O)Nc3cc(C(F)(F)F)ccc3F)cc2)cc1`: the inhibition in test [1] is 98.4%; in test [2] it was 88.4%; in [3] it was 101%; in [4], 87.2%; in test [5] it was 98.5%; in [6] it was 3.68%. The inhibition is 8.48% in [7]; -5.26% in test [8]; 14.6% in test [9]; 1.73% in [10]; 49.5% in test [11]; 8.53% in test [12]. The inhibition came out at 46.2% in test [13]; 3.56% in test [14]; 76.2% in test [15]; 49.5% in test [16]; 91.3% in [17]; 8.42% in test [18]. Further, the inhibition came to 47.2% in [19] and 5.29% in test [20].

Take `CCCN1CCC(c2ccc(Nc3nc(Nc4cc(F)ccc4C(N)=O)c4cc[nH]c4n3)c(OC)c2)CC1`: the inhibition turned out to be 3.87% in test [1]; 4.25% in test [2]; 9.14% in [3]; 2.83% in [4]; 7.22% in test [5]; 3.85% in [6]. In addition, the inhibition was 6.29% in test [7]; -2.8% in test [8]; 83% in test [9]; 2.78% in test [10]; 10.4% in test [11]; 1.95% in [12]. Further, the inhibition is 3.04% in test [13]; 0.37% in [14]; -4.81% in test [15]; 7.74% in [16]; 29.2% in test [17]; 10.2% in test [18]. The inhibition in test [19] was 51.6%; in test [20], 28.1%.

On to `COC(=O)Nc1nc2ccc(Oc3ccc(NC(=O)Nc4cccc(Cl)c4)cc3)cc2[nH]1`, for which the inhibition in [1] amounted to 41.6%; in [2], 8.53%; in [3], 22%; in test [4], 11.7%; in [5], 26.1%; in [6] it was 0.76%. Also, the inhibition in test [7] stood at 2.29%; in test [8], 2%; in test [9], 3.42%; in test [10], 2.85%; in test [11], 0.65%; in [12], 16%. The inhibition in [13] came out at 22.7%; in test [14], 16.6%; in test [15], 35.3%; in test [16], 14.1%; in [17], 27.1%; in [18], 0.77%. The inhibition in test [19] was 7.45%; in test [20], 0.19%.

Turning to `COc1ccc(-c2cc3c(N)ncnc3o2)cc1`, the inhibition in [1] is 2.94%; in [2], -0.36%; in [3], 1.81%; in [4], 0.53%; in test [5], 0.25%; in test [6], 0.91%. For the same compound, the inhibition was 2.2% in [7]; -0.95% in test [8]; 0.09% in [9]; 0.51% in test [10]; 1.33% in test [11]; -0.85% in test [12]. Further, the inhibition in test [13] is 11.7%; in test [14], 1.13%; in test [15], 16.7%; in [16], -1.35%; in test [17], 0.33%; in [18], 2.31%. The inhibition in [19] is 4.72%; in test [20], 2%.

`c1ccc(COc2ccc(Nc3ncnc4ccc(-c5ccco5)cc34)cc2)cc1`: the inhibition in test [1] was -2.33%; in [2], -0.32%; in test [3], 3.16%; in [4], -0.16%; in test [5] it was 0.74%; in test [6], 0.01%. Besides, the inhibition in test [7] is 1.09%; in test [8], -4.95%; in test [9] it was 3.2%; in test [10], 2.29%; in test [11], 3.53%; in test [12] it was 1.9%. Moreover, the inhibition in [13] amounted to 4.9%; in test [14] it was 0.82%; in test [15], 6.4%; in [16] it was 3.53%; in [17] it was 5.39%; in [18], 2.84%. The inhibition in [19] came to 2.66%; in test [20], 2.01%.

On to `NC(=O)c1sc(-n2cnc3ccc(C(F)(F)F)cc32)cc1OCc1ccccc1Br`, for which the inhibition is 1.97% in [1]; 4.43% in test [2]; 2.79% in test [3]; 4.04% in [4]; 4.67% in test [5]; 1.39% in test [6]. The inhibition was -0.88% in test [7]; -4.87% in test [8]; 9.08% in [9]; 2.74% in test [10]; 5.5% in [11]; 2.77% in test [12]. Also, the inhibition in test [13] is 5.43%; in test [14], -0.7%; in test [15], -6.73%; in test [16], 9.21%; in test [17], 26%; in test [18], 0.79%. The inhibition stood at 8.19% in test [19] and 4.62% in test [20].
